# Shown are actives, neighbours in structure and some others; about 11% of the full set was active somewhere.
# Luciferase inh: Firefly luciferase inhibition profiling of diverse chemical library using quantitative high-throughput screening; Luciferin 4-monooxygenase (Photinus pyralis), P08659; purified P. pyralis luciferase, luminescence, biochemical; Potency, µM (top dose mostly 115 µM), actives largely listed as inhibitors; actives 2.5% (n = 76,000); AID 1347043, 2019; also: nearly all actives have a fitted effect of over 65% in size
#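 Inhibitors were tested against purified firefly luciferase in a biochemical, low-substrate format (both substrates at 10uM) and luminescence measured with a CCD imager.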
# hNpr1 antagonist: Natriuretic polypeptide receptor (hNpr1) antagonism - Primary qHTS; actives 1.6% (n = 76,000); HEK293 hNpr1 GloSensor cGMP, ANP-stimulated luminescence; Potency, µM (series often up to 46.3 µM), without a hit: at the highest dose activity change, negative = inhibition, actives largely listed as inhibitors; Atrial natriuretic peptide receptor 1 (Homo sapiens), P16066; calls by dose curve; also: nearly all actives have a fitted effect of over 60% in size
#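 HEK293 cells stably expressing human Npr1 and cGMP GloSensor pGS-40F, loaded 2 h with 2% GloSensor reagent, given compound 30 min at room temperature. Luminescence read before and 20 min after 0.1 nM hNppA.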
# HEK293 tox: Cytotoxic Profiling in HEK 293 Cell Line of Diverse Libraries Using Quantitative High-Throughput Screening; AID 1345083, 2018; actives 6.6% (n = 94,000); Potency, µM (series often up to 115 µM), for the others: at the top dose activity change, negative = cytotoxicity, actives largely listed as inhibitors; HEK 293 viability, ATP luminescence (CellTiter-Glo), 48-72 h; also: nearly all actives have a fitted effect of over 60% in size
#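 HEK 293 seeded at 250 cells/well receive compound via pintool. After 48 or 72 hr at 37 degree Celsius, 5% CO2 and 95% humidity, CellTiter-Glo is dispensed and luminescence read following 10 min at room temperature.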
# NIH3T3 tox: Cytotoxic Profiling in NIH 3T3 Cell Line of Diverse Libraries Using Quantitative High-Throughput Screening; NIH 3T3 viability, CellTiter-Glo ATP luminescence, 48-72 h; Potency, µM (titrated, usually from 96.7 µM), for inactives: top-dose activity change, negative = cytotoxicity, usual class: inhibitors; actives 4.3% (n = 94,000); AID 1345082, 2018; also: nearly all actives have a fitted effect of over 55% in size
#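 Viability of NIH 3T3 cells after 48 or 72 hr compound treatment at 37 °C was assessed by CellTiter-Glo, with luminescence imaged following a 10 min room-temperature step.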
# Active calls of the source: *; i = inactive; ? = inconclusive; . = not tested or not shown; [ ] = dose if it differs, or a comment. Unless noted, calls follow the shape of the dose curve; as a rule, active = well fitted curve in the direction sought with a large enough effect; inconclusive = small, poorly fitted or top-dose-only effect, or another doubt; inactive = no such curve, though single readings can be large; an effect the other way counts as inactive or inconclusive. % is scaled to controls: 0 for no effect and ±100 for the full control effect; potency is read from the fitted curve at half-maximal effect.
SMILES,Luciferase inh,hNpr1 antagonist,HEK293 tox,NIH3T3 tox
COc1ccccc1-c1[nH]nc2ncc(C(=O)N(C)c3ccccc3)nc12,i,-22%[70.6 µM],89µM*,?
CC(=O)N1CCN(c2nc(-c3c(C)noc3C)cc3cc(C(C)C)oc23)CC1,i,-2%[70.6 µM],?,50µM*
CCOC(=O)[C@H]1[C@@H](O)C(=O)N(Cc2ccccc2)C12CCN(C(=O)CC(C)(C)C)CC2,.,.,?,22µM*
CN(C)c1cc(=O)c2ccnc(-c3ccccc3F)c2o1,i,3%[70.6 µM],?,45µM*
COc1cccc(CN2CC(O)CN(C(=O)OCC(C)C)CC2=O)c1OC (centres undefined),.,.,-11%,?
O=C1COc2ccc(Oc3ccccc3)nc2CN1CCOc1ccccc1,i,?,100µM*,?
CO[C@H]1CN(C2CCN(S(=O)(=O)N(C)C)CC2)[C@H]1c1ccncc1,.,.,-2%,-17%
O=C(C1CCN(c2nccc(Nc3ccccc3F)n2)CC1)N1CCOCC1,.,.,-18%,-29%
NC(=O)C1CCN(C(=O)CC(c2ccccc2)c2cccc(Cl)c2)CC1 (centres undefined),i,-12%,3%,i
CCC(=O)N1CCN(C2CCN(CCOC)C2=O)CC1 (centres undefined),i,0%,4%,5%
COCCCNC(=O)c1nc2cccnc2n(C2CC2)c1=O,.,.,0%[172 µM],3%[138 µM]
CCCCc1cc(C[C@@H]2C[C@H](NC(=O)C(C)(C)C)C2(C)C)no1,?,-25%[70.6 µM],71µM*,?
CCCc1nnc([C@H]2CCN(C3CCN(C(C)=O)CC3)C2)o1,i,8%[70.6 µM],i,4%[138 µM]
Cc1ccc(NC(=O)N2Cc3[nH]cnc3C[C@H]2c2nc(-c3ccc4ccccc4c3)no2)cc1,20µM*,-26%,?,?
Cc1ccc(NC(=O)N2CC[C@@H]3C(=O)NCCCCCCN(Cc4ccncc4)[C@@H]3C2)cc1C,i,-3%,?,?
COc1ccc(-c2cc(-c3ccncc3)c3cncn3c2)cc1OC,i,1%[70.6 µM],?,25µM*
O=C(NC1CCCN(c2cc(-c3ccccc3)[nH]n2)C1)c1cccc(F)c1 (centres undefined),?,0%,25µM*,?
Cc1ccc(C(=O)N2CCC(CCC(=O)N3CCCCC3)CC2)cc1,28µM*,2%,?,-13%
Cc1ccsc1C(=O)C1CCCN(Cc2cc(F)ccc2-n2cccn2)C1 (centres undefined),i,-2%,40µM*,?
Cc1nn(CCC#N)c(C)c1[C@@H]1C=C[C@@H](NCc2ccc(F)cc2)C1,i,-3%[70.6 µM],-15%[172 µM],2%[174 µM]
Cc1cc2cc(-c3c(C)noc3C)nc(N3CCCC3)c2o1,i,4%[70.6 µM],?,?
CN1C[C@H](NCc2cccc(Cl)c2)CCC[C@@H](C(=O)NCc2cc(F)cc(F)c2)CC1=O,i,5%,45µM*,?
O=C([C@@H]1CCCN1[S+](=O)([O-])c1cccc(C(F)(F)F)c1)N1CCC(N2CCOC2=O)CC1,.,.,-15%,-14%
Cc1nn2c(c1-c1ccccc1OCc1ccccc1)N(C(=O)C1CCC1)CCC2,i,1%[70.6 µM],40µM*,?
Cc1nn(-c2ccccc2)c2c1C(C(C)C)N(C1CCN(C(=O)C(C)(C)C)C1)C2=O (centres undefined),.,.,89µM*,?
SMILES,Luciferase inh,hNpr1 antagonist,HEK293 tox,NIH3T3 tox
Cc1nc(C2CC(O)C2)cc(N2CCN(C(=O)c3cccs3)CC2)n1 (centres undefined),i,3%,-17%,-27%
COc1ccc(CC(=O)NC2CCCN(Cc3ccc(-c4cncnc4)cc3)C2)cc1 (centres undefined),.,.,?,-29%
CC(C)CCN1CCOc2cc([S+](=O)([O-])Nc3cccnc3)ccc2C1,i,-19%[70.6 µM],?,28µM*
COc1ccc(C(C)NC(=O)c2c(C)oc3ccn(Cc4cccc(F)c4)c(=O)c23)cc1 (centres undefined),i,-14%,32µM*,?
CN(C)C(=O)c1ccc(-c2ccc(N3CCCCCC3)nc2)cc1,18µM*,-23%,32µM*,?
COc1ccc(F)cc1-c1ccc(CN2CCC(NC(=O)c3ccc(Cl)cc3)C2)cc1 (centres undefined),.,.,?,14µM*
COc1ccc(F)cc1-c1cccc(C(=O)NCC(=O)NCc2ccc3c(c2)OCO3)c1,.,.,50µM*,?
COc1ccc2nc(C[C@@H]3C[C@@H](C(C)C)[C@H](CN)C=C3C)[nH]c2c1,i,1%[70.6 µM],?,71µM*
O=C(c1ccc(-c2ccc(O)cc2)cc1)N1CCOC2(CNCCOC2)C1 (centres undefined),i,-3%,-27%,-26%
O=C1NC2(CCCN(C(=O)c3ccc4c(c3)OCO4)C2)COc2ccccc21 (centres undefined),i,-27%,40µM*,?
COC(=O)[C@@H]1Cc2ncn(Cc3ccc(Cl)cc3)c2CN1Cc1ccc(CO)o1,i,-8%[70.6 µM],?,?
CC1CCN(C(=O)c2ccc(CN3C(=O)NC4(CCS(=O)(=O)CC4)C3=O)cc2)CC1,i,-2%,3%,i
COc1cc(OC)cc(C(=O)N2CCC(Cc3nc(-c4ccccc4)no3)CC2)c1,i,?,?,?
Cc1ccc(N2Cc3c(ncnc3N3CCN(c4ncccn4)CC3)N(C)CC2=O)cc1,i,1%,-20%,-10%
COc1ccccc1CCC(=O)N1CCC(Cc2nc(-c3ccccc3)no2)CC1,i,?,?,?
CCN1CCN(C(=O)c2cc(-c3cc(Cl)cc(Cl)c3)nc3c2cnn3C)CC1,.,.,-2%,-25%
O=C1Cc2c(-c3ccccc3Cl)n[nH]c2CN1Cc1ccccn1,i,4%[70.6 µM],-13%[172 µM],79µM*
COc1ccc(NC(=O)c2ccc3c(c2)N(C)C2CCCCN2C3=O)c(OC)c1 (centres undefined),?,3%,?,?
Cc1nn(C)cc1CN(C)C(=O)c1cn2ccnc(-c3ccccc3)c2n1,i,0%,-16%,-25%
O=C(Cc1ccc2c(c1)OCO2)N1CCOCC2(CN(Cc3cc(F)cc(F)c3)C2)C1,i,4%[70.6 µM],56µM*,35µM*
Cn1nccc1C(=O)N1CCC(Oc2ccc(-c3noc(-c4ccccc4)n3)cc2)C1 (centres undefined),.,.,22µM*,?
O=C1NC(=NC2CCCC2)C2(CCCN(Cc3ccccc3)C2)N1c1cc(F)cc(F)c1 (centres undefined),.,.,-9%,2%
Cc1ccc(CC(=O)N2CCC(c3n[nH]c(=O)n3-c3ccccc3)CC2)cc1,i,0%,-7%,35µM*
O=C(Nc1ccccc1)N1Cc2[nH]cnc2C[C@H]1c1nc(-c2ccc3ccccc3c2)no1,i,0%,-3%,-10%
CCCC(O)CN1CCC(=O)N(C)Cc2cc(F)ccc21 (centres undefined),.,.,?,-11%
